# Laboratory results: ChEMBL document CHEMBL3988442, “University of Dundee, Small-Polar-MMV Screening Library” (2021)
# Target: T1, Aspartate--tRNA(Asp/Asn) ligase (Mycobacterium tuberculosis (strain ATCC 25618 / H37Rv)) (UniProt P9WFW3)
# T1 sequence (whole entry): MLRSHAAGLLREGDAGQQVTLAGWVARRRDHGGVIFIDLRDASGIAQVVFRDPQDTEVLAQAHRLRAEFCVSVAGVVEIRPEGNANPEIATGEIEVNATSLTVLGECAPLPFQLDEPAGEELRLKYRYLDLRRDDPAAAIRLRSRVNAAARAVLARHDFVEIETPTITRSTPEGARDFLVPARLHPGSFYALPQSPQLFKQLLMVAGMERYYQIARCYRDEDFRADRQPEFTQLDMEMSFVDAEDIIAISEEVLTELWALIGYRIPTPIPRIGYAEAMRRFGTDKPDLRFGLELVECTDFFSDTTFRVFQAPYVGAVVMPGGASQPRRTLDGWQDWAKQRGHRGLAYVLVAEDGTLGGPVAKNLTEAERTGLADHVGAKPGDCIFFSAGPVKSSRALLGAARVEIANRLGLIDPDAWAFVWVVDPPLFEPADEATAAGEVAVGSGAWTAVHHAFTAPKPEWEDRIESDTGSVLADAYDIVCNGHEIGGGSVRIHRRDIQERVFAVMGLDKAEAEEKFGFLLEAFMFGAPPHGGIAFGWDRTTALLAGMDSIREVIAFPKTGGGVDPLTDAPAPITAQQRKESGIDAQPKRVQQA
# Assay: Assay for Asp RNA synthetase-1 from Mycobacterium tuberculosis
# Type: functional
# Design: scale not given: in the data most compounds retested in dose-response had high values
# Details: 30 µM
row,Compound,Percent Effect
1,COc1cc(C(=O)N2CCC(c3n[nH]c(C4CC4)n3)CC2)ccc1C,-0.859%
2,CCOCC(=O)NC1(c2cccc(Br)c2)CC1,1.26%
3,CN(C)CCN1CCCC12CCN(C(=O)c1cccn1C)CC2,-5.96%
4,CN(CCC(F)(F)F)C(=O)C1CCCN1C(=O)OC(C)(C)C (stereo not given),4.8%
5,Cc1cnn(CC2CN(Cc3nc(N)c4ccccc4n3)CCO2)c1 (stereo not given),3.58%
6,Cc1nnc2n1CCN(Cc1ncc(-c3ccc(Cl)cc3)o1)C2,-2.3%
7,CC(C)N1CCO[C@H]2CN(C(=O)c3ccoc3)C[C@H]21,8.86%
8,CN(C)C(=O)CN1CCCCC1c1nc(N)ncc1-c1ccccc1 (stereo not given),-1.04%
9,Cc1nccc(CN2CCC(c3nnsc3S(C)(=O)=O)CC2)n1,-0.313%
10,Cc1cccc2[nH]c(C3CCN(C(=O)c4ccnn4C)CC3)nc12,-0.0892%
11,Cc1nn(C)c(Cl)c1CNCc1cccnc1N1CCOCC1,-7.19%
12,c1ncn(Cc2cnc3n2CCN(Cc2ccsc2)CC3)n1,-1.22%
13,CCOC(=O)[C@]12CCCN(Cc3nccs3)C[C@H]1CN(C(C)=O)C2,2.52%
14,Cn1ncc2c(=O)[nH]c(CN3CCCC3c3cccs3)nc21 (stereo not given),-0.799%
15,c1ccc(-n2ccc(CN3CCCC3Cn3cccn3)n2)cc1 (stereo not given),4.81%
16,Cn1cnnc1C1CCCN(C(=O)NCc2cc[nH]n2)C1 (stereo not given),4.95%
17,CN(Cc1nnc2n1CCC2)C(=O)NCCc1ccc2c(c1)OCO2,10.3%
18,COc1ccc(OCCCNC(=O)NCc2csc(C)n2)cc1,-1.75%
19,O=C(NCCC1=CCCCC1)C1CCCN(c2ccc3nncn3n2)C1 (stereo not given),-1.84%
20,CC(NC(=O)c1cccs1)C(=O)NCc1ccccc1CN1CCCC1 (stereo not given),-4.19%

row,Compound,Percent Effect
1,CC(C)Oc1ncccc1CNC(=O)C1CCCN(C(=O)C2CC2)C1 (stereo not given),-4.79%
2,CNC(=O)N1C[C@H]2CC[C@@]3(N=C(c4ccccc4)NC3=O)[C@H]2C1,4.9%
3,CCC1=N[C@@]2(CC[C@@H]3CN(C(=O)NCC(C)C)C[C@@H]32)C(=O)N1CC(C)C,4.11%
4,O=C(CCn1cccn1)N1C[C@@H]2CC[C@H](C1)N(Cc1ccccn1)C2=O,0.301%
5,CN(CC(=O)NCc1ccccn1)CC1CCCN1c1cccnn1 (stereo not given),-4.1%
6,O=C(c1cnccn1)N1CCN2C[C@H](OCc3ccccn3)C[C@H]2C1,4.4%
7,Cc1nn(C)c(N2CCOCC2)c1CNCc1nccs1,-2.7%
8,COC(=O)c1ccc(S(=O)(=O)NCc2cccnc2N(C)C)cc1,-3.4%
9,Cc1ccc(CNCc2ccc(-n3nc(C)cc3C)nc2)cc1,1.23%
10,O=C(c1cccnc1)N1CCCC(c2cc(C(F)F)n3ncnc3n2)C1 (stereo not given),5.29%
11,Cc1ccc(CNC2CCCc3c2cnn3C)s1 (stereo not given),-2.88%
12,CCOCC(O)CN1CCN(C(=O)c2ccc(OC)cc2F)CC1 (stereo not given),-10.1%
13,Cc1ccc([C@@H]2CN(C(=O)c3csc(C)n3)C[C@H]2NC(=O)C2CC2)cc1,-3.36%
14,COCCN1CC[C@@H]2O[C@@H](COCC(=O)N3CCCC3)CC[C@@H]21,-4.13%
15,O=C(O)c1csc(S(=O)(=O)Nc2cccc(OC(F)F)c2)c1,-0.5%
16,CCn1cnnc1C1CCN(C(=O)COc2ccccc2)CC1,-1.18%
17,CC(C)c1ccc(O)c(C(=O)N2CCN(Cc3cscn3)CC2)c1,-0.175%
18,COc1c(CNCCNC(=O)c2ccc(C)cc2)c(C)nn1C,-4.08%
19,Cc1ccc(C(=O)N2C[C@@H](OCC3CCOCC3)[C@H]3OCCC[C@H]32)o1,-0.93%
20,COCCN(C)C[C@@H]1CN(C(=O)c2ccoc2)C[C@@H]1CO,-4.07%
